Screening results from PubChem BioAssay.
HP1b binding inh – HP1-beta chromodomain-methylated histone interaction inhibition; AlphaScreen HP1-beta / biotin-H3K9me3 peptide binding; Potency, µM (titrated, usually from 114 µM), inactives show top-dose activity change, negative = inhibition, actives largely listed as inhibitors; P83916; AID 540317; 390,000 compounds, 0.56% hits; also: nearly all actives have a fitted effect of over 70% in size
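Compound inhibition of the preformed complex between 50 nM HP1-beta and 50 nM biotinylated H3K9me3 peptide was read by AlphaScreen. Buffer was PBS pH 7.4 with 0.01% Tween-20. Incubations ran 30 min at room temperature, with 10 ug/mL donor/acceptor beads.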
BAZ2B inh – blocks human BAZ2B; AID 504333; AlphaScreen BAZ2B-H3K14Ac peptide displacement; Potency, µM (top dose mostly 114 µM), for inactives: top-dose activity change, negative = inhibition, hits mostly inhibitors; Q9UIF8; 360,000 compounds, 4.4% hits; also: % is scaled to controls: 0 for no effect and ±100 for the full control effect; nearly all actives have a fitted effect of over 60% in size
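Multi-concentration screen (max 110 uM) measuring displacement of acetylated histone H3 peptide from BAZ2B by AlphaScreen, using 50 nM protein, 50 nM peptide and 10 ug/mL streptavidin donor plus Ni-chelate acceptor beads.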
G9a inh – G9a (human) methyltransferase inhibition. Potency, µM (series often up to 102 µM), without a hit: at the highest dose activity, negative = inhibition, actives largely listed as inhibitors. 350,000 compounds, 8.8% hits. G9a H3K9 monomethylation, AlphaScreen, 2 h. Q96KQ7. AID 504332; also: % is scaled to controls: 0 for no effect and ±100 for the full control effect; nearly all actives have a fitted effect of over 75% in size
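Compounds were preincubated with 20 nM G9a for 15 min, after which biotinylated H3K9 peptide (500 nM) and SAM (20 uM) started a 2 h room-temperature reaction. Monomethylated product was quantified by antibody-based AlphaScreen chemiluminescence.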
Sfp inh – inhibitors of Bacillus subtilis Sfp phosphopantetheinyl transferase; Q9F4F7; 310,000 compounds, 3.5% hits; Biochemical Sfp PPTase activity, qHTS; Potency, µM, without a hit: largest response in the series, negative = inhibition, actives largely listed as inhibitors; AID 1490;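 also: the enzyme is Sfp with the accession as filed and its product quenches rhodamine fluorescence; 0% = enzyme reaction without inhibitor and -100% = no enzyme wells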
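Sfp 15 nM + cpd, 15 min RT; start w/ rhodamine-CoA 5 uM, BHQ-2-YbbR 12.5 uM (final); 50 mM Hepes pH 7.6, 10 mM MgCl2, 0.01% NP-40, 0.01% BSA; read 525/598 nm at 0 and 30 min.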
JMJD2A Tudor – inhibitors of human JMJD2A Tudor domain. Potency, µM (titrated, usually from 114 µM), for the others: top-dose activity change, negative = inhibition, hits mostly inhibitors. O75164. 390,000 compounds, 4.4% hits. AlphaScreen JMJD2A-Tudor / H3K4me3 peptide binding; also: % is scaled to controls: 0 for no effect and ±100 for the full control effect; nearly all actives have a fitted effect of over 50% in size
Target sequence (O75164 whole entry, looked up, the tested form may be a part): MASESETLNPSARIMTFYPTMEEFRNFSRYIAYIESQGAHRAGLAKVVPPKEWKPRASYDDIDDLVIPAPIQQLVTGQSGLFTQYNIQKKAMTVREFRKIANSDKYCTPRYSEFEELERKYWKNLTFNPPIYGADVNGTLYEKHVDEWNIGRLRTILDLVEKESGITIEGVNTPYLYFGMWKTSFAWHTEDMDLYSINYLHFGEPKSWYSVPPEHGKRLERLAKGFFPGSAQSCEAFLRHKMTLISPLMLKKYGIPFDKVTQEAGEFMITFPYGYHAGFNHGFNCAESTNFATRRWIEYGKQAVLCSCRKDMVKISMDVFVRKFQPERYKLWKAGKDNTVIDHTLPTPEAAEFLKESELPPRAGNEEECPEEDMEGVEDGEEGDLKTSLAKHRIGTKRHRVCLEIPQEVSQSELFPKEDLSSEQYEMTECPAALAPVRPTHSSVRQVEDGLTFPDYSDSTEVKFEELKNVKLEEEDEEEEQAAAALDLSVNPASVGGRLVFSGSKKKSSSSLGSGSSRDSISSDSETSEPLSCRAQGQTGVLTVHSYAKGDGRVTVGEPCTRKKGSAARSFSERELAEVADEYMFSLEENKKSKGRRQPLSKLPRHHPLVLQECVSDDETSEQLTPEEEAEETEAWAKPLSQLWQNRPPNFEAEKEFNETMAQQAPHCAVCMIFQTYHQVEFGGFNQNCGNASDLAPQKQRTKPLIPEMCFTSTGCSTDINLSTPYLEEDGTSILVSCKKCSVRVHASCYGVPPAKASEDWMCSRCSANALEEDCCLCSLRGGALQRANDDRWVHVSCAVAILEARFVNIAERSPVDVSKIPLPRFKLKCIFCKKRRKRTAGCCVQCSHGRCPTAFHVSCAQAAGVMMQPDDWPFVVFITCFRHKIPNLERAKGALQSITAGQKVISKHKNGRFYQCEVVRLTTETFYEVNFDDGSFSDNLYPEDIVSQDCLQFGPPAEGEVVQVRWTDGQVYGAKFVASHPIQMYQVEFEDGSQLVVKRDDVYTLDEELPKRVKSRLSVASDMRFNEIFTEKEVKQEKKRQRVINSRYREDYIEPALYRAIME
L3MBTL1 block – inhibitors of human L3MBTL1 | AlphaScreen L3MBTL1–H3K9me1 peptide binding | Potency, µM (titrated, usually from 57.1 µM), without a hit: at the top dose activity, negative = inhibition, most hits filed as inhibitors | AID 485360 | 230,000 compounds, 0.66% hits; also: % is scaled to controls: 0 for no effect and ±100 for the full control effect; nearly all actives have a fitted effect of over 60% in size
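L3MBTL1 (50 nM) pre-complexed 30 min with biotinylated H3(1-15)K9me1 peptide (75 nM), then compounds added for 30 min at room temperature; AlphaScreen streptavidin donor/nickel chelate acceptor beads (10 ug/mL final) read after 30 min dark incubation.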
The depositor's hits bear a star; ? = inconclusive; · = no result shown; ! = repeats disagree; [ ] = remark or other dose. Hits are enriched below; roughly 12% of the tested compounds scored in any of these assays. Calls follow the shape of the dose curve; as a rule, active = well fitted curve in the direction sought with a large enough effect; inconclusive = small, poorly fitted or top-dose-only effect, or another doubt; inactive = no such curve, though single readings can be large; an effect the other way counts as inactive or inconclusive. Potency is read from the fitted curve at half-maximal effect.

SMILES | HP1b binding inh | BAZ2B inh | G9a inh | Sfp inh | JMJD2A Tudor | L3MBTL1 block
COc1ccc(OC)c(C2CC(=O)Nc3c2c(=O)[nH]c2nc4ccccc4n32)c1 (stereo unspecified) | 20.2% | -19.0% | 15.7%[59 µM] | · | -13.4% | ·
COc1ccc(Cc2c3cc(OC)c(OC)cc3cc[n+]2C)cc1OC | ? | -34.1% | -132.3%[59 µM] | 79.4µM* | 22.4µM* | ·
COc1ccc(C(=O)Oc2c(Sc3ccccc3)c(C)nn2-c2ccccc2)c(OC)c1 | 48.3% | 4.7% | -38.3%[59 µM] | · | 3.1% | ·
O=C1C(Nc2cccc(O)c2)=C(N2CCCCC2)C(=O)c2ccccc21 | 22.4µM* | 22.4µM* | · | 31.6µM* | 14.1µM* | ?
Cc1ccc(NC2CCCN(C(=O)c3cccs3)C2)cc1C (stereo unspecified) | -6.0% | -38.3% | 35.5µM* | 2.5% | -32.9% | ·
CCOC(=O)CSc1nc(-c2ccc(F)cc2)cc(C(F)(F)F)c1C#N | 76.5% | 13.1% | 1.6%[59 µM] | · | 21.3% | ·
COCC(=O)Oc1c(S(=O)(=O)c2ccc(C)cc2)c(C)nn1-c1ccccc1 | 31.6% | ? | ? | 3.1% | ? | 1.1%
CC(C)(C)S(=O)N1Cc2cc(CO)cc(CCO)c2[C@H]1CCO (stereo partly specified) | 45.5% | · | · | · | -0.7% | ·
O=C1C2CC=C(Cl)CC2C(=O)N1CCN1CCOCC1 (stereo unspecified) | 33.7% | 3.7% | -6.6% | 10.6% | 5.6% | ·
O=C(O)C1Cc2ccccc2CN1S(=O)(=O)/C=C/c1ccccc1 (stereo unspecified) | 37.8% | 79.4µM* | 14.1µM* | -7.5% | -15.2% | -4.6%
CCn1c(/C=C/c2cc[n+](C)cc2)nc2ccccc21 | 8.4% | ? | 35.5µM* | -1.3% | ? | 0.8%
CCc1ccc(C2=C(C)C(N3CCC(C(=O)NCc4ccccc4)CC3)=NS2(=O)=O)cc1 | 4.5% | -3.3% | 18.0%[59 µM] | · | -13.3% | ·
COc1ccc(S(=O)(=O)N2CCN(c3nc(-c4ccccc4)nc4ccccc34)CC2)cc1 | 16.2% | · | · | · | ? | ·
CC(=O)Nc1ccc(S(=O)(=O)N2CCN=C2SCc2ccc([N+](=O)[O-])cc2)cc1 | -18.7% | -19.5% | · | -2.6% | -23.4% | ·
Cc1ccc(S(=O)(=O)N2CCN(C(=O)COC(=O)C3CCC3)CC2)c(C)c1 | 36.8% | 9.5% | -9.8% | · | 1.4% | 13.7%
CCCCS(=O)c1c(O)c2ccccc2[nH]c1=O (stereo unspecified) | 28.6% | -7.0% | 31.6µM* | -25.4% | -13.3% | 5.4%
CSCCC1NC2(C(=O)Nc3c2ccc(Cl)c3C)[C@@H]2C(=O)N(C3CCCC3)C(=O)[C@H]12 (stereo partly specified) | -16.1% | ? | ? | -2.0% | ? | ·
N#CCCCN1C(=O)C(O)(CC(=O)c2ccc3c(c2)OCCO3)c2ccccc21 (stereo unspecified) | 16.6% | 8.4% | 35.5µM* | 16.8% | -16.8% | 9.1%
O=C(NC(=S)NNC(=O)c1cnccn1)c1ccc(Cl)cc1 | 14.5% | 3.16µM* | 50.1µM* | -1.0% | 22.4µM* | ·
CCOc1ccc2nc(NS(=O)(=O)c3ccc4c(c3)n(C)c(=O)n4C)sc2c1 | 45.0% | 56.2µM* | ? | -1.4% | 7.0% | 2.6%
O=C(CN1CC(=O)Oc2ccccc21)NCc1ccco1 | 6.5% | 44.7µM* | ? | 56.2µM* | -28.1%[11.4 µM] | 2.5%
C/C=C/COC(=O)C1=C(C)NC(=O)NC1c1ccc2c(c1)OCO2 (stereo unspecified) | 15.5% | 2.4% | -3.6%[0.501 µM] | 3.0% | -16.0% | -0.4%[2.29 µM]
Cn1c(=O)c2c(ncn2CC(=O)Nc2cc(Cl)cc(Cl)c2)n(C)c1=O | 30.6% | 16.7% | -27.1%[59 µM] | · | -10.1% | ·
COc1cccc(-c2cc(C(=O)Nc3cc(OC)c(OC)c(OC)c3)on2)c1 | 0.5% | -33.8% | -39.9%[59 µM] | · | ? | ·
